Experimental data taken from PubChem BioAssay AID743279 (National Center for Advancing Translational Sciences (NCATS), 2014).
Hit rate of the full screen: of about 360,000 compounds, about 17,000 (4.7%) were called active. Not shown: some 5% with an inconclusive outcome. What follows is part of a selection rich in actives, with near analogues and random picks from the rest. Unmarked numbers belong to inactive results. Rule as the data show it: active = activity change below about -50%; inconclusive = mostly about -30% to -49%; inactive = weaker than that.
% is scaled to controls: 0 for no effect and ±100 for the full control effect.

Experiment: qHTS for Inhibitors of Inflammasome Signaling: IL-1-beta AlphaLISA Primary Screen
Conditions: THP-1 LPS/ATP IL-1B secretion, 16 h; at 57.5 µM, hits give low values
How it was run: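 Secreted IL-1B measured by AlphaLISA bead assay after 16 h compound exposure of THP-1 cells; compounds (final up to 57.5 uM) added 1 h before LPS (250 ng/mL) and ATP (1.25 mM) stimulation; lower signal means less secretion.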
`CN(C)c1ccc(Nc2c3c4c(cccc4n(C)c2=O)C(=O)c2ccccc2-3)cc1` gave an activity change of -11.1%. Compound `O=C1CC(C(=O)O)NC(=S)N1` (stereo not drawn) has an activity change of 3.02%. Work on `CS(=O)(=O)N(CC(=O)N1CCCC1)Cc1ccccc1` yielded an activity change of 4.88%. With `COc1cccc2c1C(=O)c1c(O)c3c(c(O)c1C2=O)CC(O)(C(C)=NNC(=O)c1ccc(Cl)c(Cl)c1)CC3OC1CC(N)C(O)C(C)O1` (stereo not drawn) the activity change was -101% (active). In the case of `CSC1=NN(c2ccccc2)CN(c2ccccc2)N1C`, the activity change is reported as -27.8%. For `COc1ccc(-c2ccc3[nH]c4c(c3c2)CCN2C[C@H]3[C@H](C)ON(C)[C@H]3C[C@@H]42)cc1`, the activity change was -18.3%. With `O=C(Nc1ccc(Cl)c(C(F)(F)F)c1)C1Cc2c(-c3ccccc3Oc3ccccc3)ccnc2O1` (stereo not drawn) the activity change was -13.9%. With `COc1ccc(Oc2c(Cl)cnn(-c3ccccc3)c2=O)cc1` the activity change was -118% (active). In the case of `CCN(CC)CCCN=C(N)N`, the activity change is reported as -17.5%. With `CCC(c1nnnn1Cc1ccco1)N(CCc1ccccc1)Cc1cc2cccc(C)c2[nH]c1=O` (stereo not drawn) the activity change was -4.44%. With `CCOC(=O)C1=C(c2ccccc2)NC(=O)NC1c1cc(OC)c(OC)cc1OC` (stereo not drawn) the activity change was -5.44%. `COc1ccc(S(=O)(=O)NC(=O)C2(C)CCN2C(=O)COc2ccc(Cl)cc2)cc1` (stereo not drawn) showed an activity change of 21%. In the case of `COc1cccc(C(=O)Nc2ccc(N3CCN(C(=O)c4ccco4)CC3)cc2)c1`, the activity change is reported as -73.8% (active). In the case of `O=C(Nc1nc(-c2ccco2)c(-c2ccco2)s1)c1ccco1`, the activity change is reported as -77.4% (active). `C[C@@H]1CN([C@H](C)CO)C(=O)CCCn2nncc2CO[C@@H]1CN(C)C(=O)OCc1ccccc1` showed an activity change of -18.7%. `O=C(NN=Cc1ccc(N2CCOCC2)cc1)c1cc2ccccc2cc1O` showed an activity change of -24%. Work on `O=C(Nc1ccc(F)cc1)N1CCN(c2ccc(F)cc2)CC1` yielded an activity change of 2.96%. In the case of `Cc1cccc(C)c1NC(=O)CN(C)C(=O)CCC(=O)c1ccccc1`, the activity change is reported as -6.47%. `O=C(c1ccc(CSc2ccccc2)cc1)N1CCCCCC1` showed an activity change of -19.7%. For `Cc1cn([C@H]2C[C@H](O)[C@@H](/C=C/C(=O)NCCCc3ccccc3)O2)c(=O)[nH]c1=O`, the activity change was -16.4%. For `COc1ccc(C2=Nc3ccccc3NC(=O)C2N(C(=O)c2cc3ccccc3[nH]2)c2ccccc2)cc1` (stereo not drawn), the activity change was 16.6%. `CCc1nc2c(OCCOc3ccccc3)cccn2c1N(C)C(=O)c1cccs1` showed an activity change of -18.6%. Compound `Cc1c(C(=O)NCC(c2ccco2)N2CCCC2)oc2ccc(Cl)cc12` (stereo not drawn) has an activity change of -25.2%. In the case of `C#CCOCCOCCOCCNc1nc(N2CCN(C(=O)CCCCCCCCCCNC(=O)[C@H](CCCCN)n3cc(C)nn3)CC2)nc(N2CCN(C(=O)CCCCCCCCCCNC(=O)[C@H](CO)n3cc(CCCSC)nn3)CC2)n1`, the activity change is reported as -81.7% (active). Compound `O=C(NCCc1cccc(F)c1)C1CC(O)CN1C(=O)Nc1ccccc1` (stereo not drawn) has an activity change of 22.4%. Work on `CC(CC(=O)O)C(=O)c1ccc(Cl)c([N+](=O)[O-])c1` (stereo not drawn) yielded an activity change of -17.6%. `Cc1cc(/C=C(/C#N)C(=O)Nc2ccc(Cl)cc2)c(C)n1-c1cccnc1` gave an activity change of -3.14%. In the case of `CCCC(C(=O)N1CCOCC1)N1C(=O)C2C3C=CC(C3)C2C1=O` (stereo not drawn), the activity change is reported as -7.71%. Compound `N#CCSc1nc2c(c(=O)n1Cc1ccccc1)C1(CCCC1)Cc1ccccc1-2` has an activity change of 4.25%. Work on `CCOC(=O)N/N=C/c1cccnc1` yielded an activity change of 33.8%. For `Cc1csc(NC(=O)C2CCN(S(=O)(=O)c3ccccc3)CC2)n1`, the activity change was -7.33%. For `CCOc1ccc(OCC)c(-c2c(=O)n(OCc3ccc(Cl)cc3)c3ccccc3[n+]2[O-])c1`, the activity change was -67% (active). In the case of `O=[N+]([O-])c1cc(S(=O)(=O)NCCc2ccccn2)ccc1Cl`, the activity change is reported as -65.1% (active). For `CCc1ccc(CNC(=O)C2CCN(c3nnc(C)c4c(C)n(-c5ccc(C)cc5)nc34)CC2)cc1`, the activity change was -55% (active). Compound `O=S(=O)(c1ccc(F)cc1)N1CCN(Cc2ccccc2C(F)(F)F)CC1` has an activity change of 8.37%. `CCc1ccccc1NC(=O)[C@@H]1CCC(=O)N1C1OC(=O)c2c1ccc(OC)c2OC` (stereo partly drawn) showed an activity change of -9.95%. Work on `O=C(NCc1cccnc1)C(=O)Nc1nc(-c2ccccc2)cs1` yielded an activity change of 17.3%. Compound `CN(c1ccc(OCC(=O)NC2=NCCS2)cc1)S(=O)(=O)c1ccc(F)cc1` has an activity change of 12%. In the case of `Cc1nc2c(OCC(=O)C(C)(C)C)cccn2c1N(C)Cc1cccs1`, the activity change is reported as -25.2%. With `CCCNC(=O)C1(C)CCN1C(=O)C1(c2ccccc2)CC1` (stereo not drawn) the activity change was 0%. With `O=S(=O)(Nc1ccc2ccccc2c1)N1CCCCC1` the activity change was -5.44%. For `COc1cccc(Nc2nc(N)c([N+](=O)[O-])c(NCc3ccco3)n2)c1`, the activity change was -69.4% (active). Compound `O=C1NC(c2ccccc2)Cc2ccncc21` (stereo not drawn) has an activity change of -2.81%. With `COC(=O)Cc1ccc(NC(=S)NCc2ccccc2)cc1` the activity change was 0.636%. With `C[C@@H]1C(c2ccc(F)cc2)=NN(c2ccc(Br)cc2)[C@H]1C(=O)N1CCOC1=O` the activity change was -54.4% (active). Compound `CC(=O)c1ccc(S(=O)(=O)NCc2nnnn2-c2ccccc2)cc1` has an activity change of 8.11%. `O=C(Nc1ccccc1-c1nc2ccccc2[nH]c1=O)c1cccs1` gave an activity change of 7.39%. `O=C1NC(=O)C(CCc2ccccc2)(c2ccccc2)N1` (stereo not drawn) showed an activity change of -4.4%. In the case of `CC(C)c1ccc(NC(=S)NNc2ccc(Cl)c(C(=O)O)c2)cc1`, the activity change is reported as 20.7%. Work on `Cc1cc(Cl)ccc1OCCCC(=O)NCc1ccncc1` yielded an activity change of -6.96%. In the case of `CCN(CC)CCOc1ccc2c(c1)C(=NNC(=O)c1ccccn1)c1cc(OCCN(CC)CC)ccc1-2`, the activity change is reported as -56.2% (active). For `CC(=O)/C(=N\Nc1ccc(Cl)cc1Cl)Sc1cccc2cccnc12`, the activity change was -103% (active). With `CCN(CC)CCCNC(=O)c1cc(-c2cccc(Cl)c2)on1` the activity change was -5.59%. `COC(=O)CCCCC1=CCC2C(=O)C=C(O)C2C1` (stereo not drawn) gave an activity change of 46.8%. In the case of `FC(F)(F)Oc1ccc(NC(=S)NCc2ccccc2)cc1`, the activity change is reported as -95% (active). `COc1ccc(C(C)C)cc1-c1ccc2nncn2c1` showed an activity change of 15.9%. For `COCCNC(=O)/C(C#N)=C/c1nc(N(C)C)n(-c2ccc(F)cc2)c1Cl`, the activity change was -69.9% (active). `N#C/C(=C/c1ccc(N2CCOCC2)o1)C(=O)N1CCOCC1` gave an activity change of -6.13%. With `C[C@H](CO)N1C[C@H](C)[C@@H](CN(C)Cc2ccc3c(c2)OCO3)OCc2cnnn2CCCC1=O` the activity change was 19.4%. `CCNC(=O)C1(C)CCCN(C(=O)c2ccc3ccccc3n2)C1` (stereo not drawn) showed an activity change of -16.3%. `CCC(C)N(C(=O)CSc1ncnc2c1cnn2-c1ccccc1)C1CCS(=O)(=O)C1` (stereo not drawn) showed an activity change of -9.61%. With `CCCCN1CC(N2CCN(Cc3cccc(C)c3)CC2)CS1(=O)=O` (stereo not drawn) the activity change was -1.82%. `CCC(NC(=O)C1CCCC1)c1ccc(C)cc1` (stereo not drawn) showed an activity change of 31.4%. `O=S1(=O)CC(N2CCN(c3ccccn3)CC2)CN1Cc1ccc(F)cc1` (stereo not drawn) showed an activity change of -7.1%. In the case of `COC(=O)[C@]12CCCCC=C1N(CCC1=CCCCC1)C(=O)[C@H](CC(=O)N1CCSCC1)C2`, the activity change is reported as -3.86%. Work on `CCCC(=O)Nc1ncnc2c1ncn2[C@@H]1O[C@@H]2OP(=O)(O)OC[C@H]2[C@H]1OC(=O)CCC` yielded an activity change of 0%. Work on `COc1ccc(/C=N/NC(=O)CNC(=O)c2ccc(S(=O)(=O)N3CCCC3)cc2)c(OC)c1` yielded an activity change of 16.6%. Compound `COc1ccc2nc(SCC(=O)Nc3c(C)cc(C)cc3C)[nH]c2c1` has an activity change of 15.5%. Compound `CCOc1cc(/C=C2\C(=N)N3N=C(C)SC3=NC2=O)ccc1OCCOc1ccccc1` has an activity change of 4.36%. In the case of `CC(=O)N1CCc2cc(Br)cc(S(=O)(=O)CCC(=O)Nc3c(C)n(C)n(-c4ccccc4)c3=O)c21`, the activity change is reported as 4.54%. Compound `O=C(CN(C(=O)CCC(=O)Nc1nccs1)c1ccc(F)cc1)NCc1ccc2c(c1)OCO2` has an activity change of -10.1%. With `CN(c1ccccc1)S(=O)(=O)c1cccc(NC(=O)Cc2c(F)cccc2Cl)c1` the activity change was 0%. Work on `CN(CC(=O)NCc1ccc2c(c1)OCO2)CC(=O)Nc1ccc(F)c(F)c1F` yielded an activity change of -7.29%. With `NC1=NC(c2ccc([N+](=O)[O-])cc2)N(c2ccc(F)cc2)C(N)=N1` (stereo not drawn) the activity change was -52.3% (active). With `CN(C)CCNC(=O)c1ccc(-c2cn3c(-c4ccc(Oc5ccccc5)cc4)cnc3cn2)cc1` the activity change was -66.3% (active). `COc1ccccc1NC(=O)C(C)OC(=O)CC1CCCC1` (stereo not drawn) gave an activity change of 23.8%. `CCC(c1nc2ccccc2[nH]1)n1c(=O)c(-c2cccs2)nc2ccccc21` (stereo not drawn) showed an activity change of -20%. `O=c1ccnc(Nc2ccc(Cl)cc2)[nH]1` gave an activity change of 0%.
